Source: PubChem (National Center for Advancing Translational Sciences (NCATS))
Tb PYK inh – T. brucei pyruvate kinase inhibition; Potency, µM (doses to about 76.8 µM), hits mostly inhibitors; AID 624173; Q57TT1; 410,000 compounds, 0.12% hits; TbPYK enzyme, Kinase-Glo Plus ATP luminescence, 45 min; also: nearly all actives have a fitted effect of over 50% in size
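T. brucei PYK with substrate was exposed to pin-transferred compounds across a concentration series, then started with 130 uM ADP (final). After 45 min at room temperature, Kinase-Glo Plus luminescence was read, normalized and curve-fitted.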
FMDV inh – foot and mouth disease virus antiviral activity | 410,000 compounds, 1.2% hits | AID 1159524 | Potency, µM (highest dose often 57.9 µM), actives largely listed as inhibitors | FMDV antiviral cell-based qHTS; calls by dose curve; tested in HEK293T cells; also: read-out not given here; nearly all actives have a fitted effect of over 45% in size
RE007 growth inh – less growth of the S. pombe RE007 Vpr strain; AID 651644; Potency, µM (titrated, usually from 92.2 µM), actives largely listed as inhibitors; S. pombe RE007 Vpr strain, BacTiter-Glo ATP luminescence, 24 h; 360,000 compounds, 0.21% hits; active = well fitted falling curve with a large enough effect; inconclusive = small, poorly fitted or top-dose-only effect; inactive = no such curve, though single readings can be large or run the other way; also: nearly all actives have a fitted effect of over 50% in size
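Fission yeast strain RE007, carrying one chromosomally integrated HIV-1 vpr copy, was seeded at OD 0.01 in PMG+AL medium with 23 nL pinned compound. After 24 h at 30 °C and 99% humidity, viability was read by BacTiter-Glo luminescence.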
Sm TGR inh – inhibitors of Schistosoma mansoni thioredoxin glutathione reductase. Q962Y6. purified TGR, DTNB reduction, TNB absorbance 405 nm. Potency, µM (doses to about 114 µM), actives largely listed as inhibitors. 360,000 compounds, 3% hits. AID 485364; also: nearly all actives have a fitted effect of over 60% in size
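First, TGR (20 nM dispensed) and NADPH were mixed with compound. Second, a 15 min room-temperature incubation followed. Third, further NADPH and then DTNB were added to start the reaction. Finally, TNB absorbance was monitored kinetically.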
Hits are given with their value; [ ] = another dose, or the depositor's remark. Sampled rows, rich in hits. Any-hit rate of the full collection: about 3.7%. Unless noted, calls follow the shape of the dose curve; as a rule, active = well fitted curve in the direction sought with a large enough effect; inconclusive = small, poorly fitted or top-dose-only effect, or another doubt; inactive = no such curve, though single readings can be large; an effect the other way counts as inactive or inconclusive.

For Fc1ccc(C2=Nc3cccc4cccc(c34)N2)cc1 the results were Tb PYK inh inactive, FMDV inh inactive and RE007 growth inh inactive.
`CN(C)c1cccc(C(=O)OCC(=O)NCc2ccco2)c1` gave Tb PYK inh inactive, FMDV inh inactive, RE007 growth inh inactive and Sm TGR inh inactive.
CC(=O)N(Cc1cc(=O)[nH]c2ccccc12)c1ccccc1 was read as Tb PYK inh inactive, FMDV inh inactive, RE007 growth inh inactive and Sm TGR inh inactive.
`CCOc1cc(C(=O)NCc2ccccc2)ccc1OCC(=O)N1CCOCC1` gave Tb PYK inh inactive, FMDV inh inactive, RE007 growth inh inactive and Sm TGR inh inactive.
For O=c1ccc2cc3c([nH]c4ccc(Br)cc43)oc-2c1O the results were Sm TGR inh 56µM.
Screening CCc1ccc(NC(=O)Cn2cnc3sc(C)c(S(=O)(=O)N4CCN(c5ccccc5OC)CC4)c3c2=O)cc1 returned Tb PYK inh inactive, FMDV inh inconclusive and Sm TGR inh inactive.
CC(C)C(=O)NCC1CCC2(CCN(Cc3ccc(-c4cccc(Cl)c4)o3)CC2)O1 (configuration not stated) was read as FMDV inh inactive.
For COc1cc(Cl)c(CN2CCOc3ccc(CN4CCCCC4CO)cc3C2)cc1OC (configuration not stated) the results were FMDV inh inactive.
`S=C(Nc1ccc(Nc2ccccc2)cc1)NC1CCCCCC1` gave Tb PYK inh inactive, FMDV inh 28.2µM and RE007 growth inh inactive.
For Cc1ccc(-c2c3c(=O)n(C)c(=O)n(C)c3cn2Cc2ccccn2)cc1 the results were Tb PYK inh inactive, FMDV inh inactive, RE007 growth inh inactive and Sm TGR inh 35µM.
Screening O=C(Nc1nc(-c2ccc(S(=O)(=O)N3CCOCC3)cc2)cs1)c1ccccc1 returned Tb PYK inh inactive, FMDV inh 14.1µM, RE007 growth inh inactive and Sm TGR inh inactive.
`Cn1c(=O)c2cn(-c3ccccc3)cc2n(C)c1=O` gave Tb PYK inh inactive, FMDV inh inactive, RE007 growth inh inactive and Sm TGR inh inactive.
For COc1cc(C2CC(=O)c3cnc(N4CCN(Cc5ccccc5)CC4)nc3C2)cc(OC)c1OC (configuration not stated) the results were Tb PYK inh inactive, FMDV inh 16µM, RE007 growth inh inactive and Sm TGR inh inactive.
For O=C1CSC(=S)N1/N=C/c1c(F)cccc1F the results were Tb PYK inh inactive, FMDV inh inactive, RE007 growth inh inactive and Sm TGR inh 8.9µM.
Cc1oc2cc(Br)c(O)c(Br)c2c1-c1ccccc1 was read as Tb PYK inh inactive, FMDV inh inactive, RE007 growth inh inconclusive and Sm TGR inh 10µM.
Screening C[C@]12C=CC(=O)C=C1CCC1C2C(=O)C[C@]2(C)C1CC[C@]2(O)C(=O)CO (some centres not stated) returned FMDV inh inactive.
CN(C)CCNC(=O)/C(=C/c1ccc(-c2cccc([N+](=O)[O-])c2)o1)NC(=O)c1ccccc1 was read as Tb PYK inh inactive, FMDV inh inactive, RE007 growth inh inactive and Sm TGR inh inactive.
For CCOC(=O)c1ccc(NC(=O)CC2C(=O)OCCN2CC)cc1 (configuration not stated) the results were Tb PYK inh inactive, FMDV inh inactive, RE007 growth inh 5µM and Sm TGR inh 22µM.
Screening O=C(CCl)N(C/C=C/c1ccccc1)c1ccc2c(c1)OCCO2 returned Tb PYK inh inactive, FMDV inh 25µM, RE007 growth inh inactive and Sm TGR inh 7.1µM.
Screening CC1(C)CC(=O)C=C(NC2=CC3OC(c4ccccc4)OCC3OC2=O)C1 (configuration not stated) returned Tb PYK inh inactive, FMDV inh 8.91µM, RE007 growth inh inactive and Sm TGR inh 20µM.
COc1cc(CNCCN(C)C)c(Br)cc1OCC(=O)NCc1ccccc1 was read as Tb PYK inh inactive, FMDV inh inactive, RE007 growth inh inactive and Sm TGR inh inactive.
For Cc1cc([N+](=O)[O-])ccc1N the results were Tb PYK inh inactive, FMDV inh inactive, RE007 growth inh inactive and Sm TGR inh inactive.
O=C(O)/C(=C\c1ccc(-c2ccccc2[N+](=O)[O-])o1)c1ccccc1 was read as Tb PYK inh inactive, FMDV inh inactive, RE007 growth inh inactive and Sm TGR inh 35µM.
Screening N#CCCN(C(=O)CCl)c1cccc(Cl)c1 returned Tb PYK inh inactive, FMDV inh inconclusive, RE007 growth inh inactive and Sm TGR inh 7.1µM.
`CCOC(=O)c1nnc(-c2ccccc2)nc1Oc1ccc(Cl)cc1` gave Tb PYK inh inactive, FMDV inh 16µM, RE007 growth inh inactive and Sm TGR inh inactive.
Screening COc1ccc(OC)c(NC(=O)c2c(NCc3sccc3C)sc3c2CCCCC3)c1 returned Tb PYK inh inconclusive, FMDV inh inactive and Sm TGR inh 20µM.
COc1ccc(CNC(=O)c2cc3c(=O)n(Cc4ccco4)ccc3nc2C)c(OC)c1 was read as Tb PYK inh inactive, FMDV inh inactive and Sm TGR inh inactive.
`O=C1CCSC2(C(=O)N(Cc3ccc(F)cc3)c3ccccc32)N1c1ccc(F)c(F)c1` (configuration not stated) gave Tb PYK inh inactive[15.4 µM], FMDV inh inactive and Sm TGR inh inactive.
`CCOc1ccc(N2C(=O)NC(=O)/C(=C\c3ccccc3[N+](=O)[O-])C2=O)cc1` gave Tb PYK inh inconclusive, FMDV inh inactive, RE007 growth inh inactive and Sm TGR inh inconclusive.
O=c1[nH]c(=O)n(Cc2ccccc2)c(O)c1C=NCCN1CCNCC1 was read as Tb PYK inh inactive, RE007 growth inh inactive and Sm TGR inh 35µM.
For COc1ccc(C(=O)CN2CCN(c3ccc(F)cc3)CC2)cc1OC the results were Tb PYK inh inactive, FMDV inh inactive, RE007 growth inh inactive and Sm TGR inh 35µM.
Screening O=C(COC(=O)/C=C/c1ccc(Br)o1)NCCCN1CCCC1=O returned Tb PYK inh inactive, FMDV inh inactive, RE007 growth inh inactive and Sm TGR inh 32µM.
`Cc1cccc(NCc2ccc(O)c3ncccc23)c1C` gave Tb PYK inh inactive, FMDV inh inactive, RE007 growth inh inactive and Sm TGR inh 0.11µM.
For Cn1nc([N+](=O)[O-])c(C(C#N)c2nc3ccccc3n2C)c(Cl)c1=O (configuration not stated) the results were Tb PYK inh inactive, FMDV inh inactive, RE007 growth inh inactive and Sm TGR inh 32µM.
For CCc1ccc(-c2nc(CS(=O)CC(=O)NCc3ccc4c(c3)OCO4)c(C)o2)cc1 (configuration not stated) the results were Tb PYK inh inactive, FMDV inh inactive, RE007 growth inh inactive and Sm TGR inh 10µM.
For CCOc1ccc(N=Cc2c(O)n(CCc3ccc(OC)c(OC)c3)c(=O)[nH]c2=O)cc1 the results were Tb PYK inh inactive, FMDV inh 7.9µM, RE007 growth inh inactive and Sm TGR inh inactive.
Screening O=C(O)CN1C(=O)c2cccc3c(Br)ccc1c23 returned Tb PYK inh inactive, FMDV inh inactive, RE007 growth inh inactive and Sm TGR inh inactive.
For Nc1c(CC(=O)O)cccc1C(=O)c1ccccc1 the results were Tb PYK inh inactive.
O=c1[nH]c(=S)n(C2CC2)c(O)c1/C=N/Nc1cccc2ccccc12 was read as Tb PYK inh inactive, FMDV inh inactive, RE007 growth inh inactive and Sm TGR inh 35µM.
Screening CCC1(C2CCN(C(=O)c3coc4c3C(=O)CCC4)CC2)NC(=O)N(CCc2scnc2C)C1=O (configuration not stated) returned FMDV inh inactive.
O=C(NCc1n[nH]c(=S)n1-c1cccc(Cl)c1)c1ccc(S(=O)(=O)N2CCCCC2)cc1 was read as Tb PYK inh inconclusive, FMDV inh inactive, RE007 growth inh inactive and Sm TGR inh inactive.
